In PubChem BioAssay AID449739 (Vanderbilt High Throughput Screening Facility, 2010):
The whole screen tested about 100,000 compounds, of which about 4,200 (4.2%) were called active. The sample holds actives, similar compounds and a random draw of the others, so the mix is not that of the screen.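 How the source made its calls: active means single-dose well whose peak fluorescence ratio is a statistical outlier from its plate by either plate-standardised score or position-corrected B-score; inactive means the rest.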

Each molecule was assayed against Voltage-dependent T-type calcium channel subunit alpha-1H (Homo sapiens) (UniProt O95180) (assay: Cav3.2 calcium influx blockers – cell-based, Fluo-4 calcium fluorescence, FDSS, MLSMR library, primary screen (AID 449739)). Details: Cav3.2-expressing cells, at 10 µM, active compounds read low.
Voltage-dependent T-type calcium channel subunit alpha-1H (Homo sapiens), sequence (O95180 whole entry, looked up): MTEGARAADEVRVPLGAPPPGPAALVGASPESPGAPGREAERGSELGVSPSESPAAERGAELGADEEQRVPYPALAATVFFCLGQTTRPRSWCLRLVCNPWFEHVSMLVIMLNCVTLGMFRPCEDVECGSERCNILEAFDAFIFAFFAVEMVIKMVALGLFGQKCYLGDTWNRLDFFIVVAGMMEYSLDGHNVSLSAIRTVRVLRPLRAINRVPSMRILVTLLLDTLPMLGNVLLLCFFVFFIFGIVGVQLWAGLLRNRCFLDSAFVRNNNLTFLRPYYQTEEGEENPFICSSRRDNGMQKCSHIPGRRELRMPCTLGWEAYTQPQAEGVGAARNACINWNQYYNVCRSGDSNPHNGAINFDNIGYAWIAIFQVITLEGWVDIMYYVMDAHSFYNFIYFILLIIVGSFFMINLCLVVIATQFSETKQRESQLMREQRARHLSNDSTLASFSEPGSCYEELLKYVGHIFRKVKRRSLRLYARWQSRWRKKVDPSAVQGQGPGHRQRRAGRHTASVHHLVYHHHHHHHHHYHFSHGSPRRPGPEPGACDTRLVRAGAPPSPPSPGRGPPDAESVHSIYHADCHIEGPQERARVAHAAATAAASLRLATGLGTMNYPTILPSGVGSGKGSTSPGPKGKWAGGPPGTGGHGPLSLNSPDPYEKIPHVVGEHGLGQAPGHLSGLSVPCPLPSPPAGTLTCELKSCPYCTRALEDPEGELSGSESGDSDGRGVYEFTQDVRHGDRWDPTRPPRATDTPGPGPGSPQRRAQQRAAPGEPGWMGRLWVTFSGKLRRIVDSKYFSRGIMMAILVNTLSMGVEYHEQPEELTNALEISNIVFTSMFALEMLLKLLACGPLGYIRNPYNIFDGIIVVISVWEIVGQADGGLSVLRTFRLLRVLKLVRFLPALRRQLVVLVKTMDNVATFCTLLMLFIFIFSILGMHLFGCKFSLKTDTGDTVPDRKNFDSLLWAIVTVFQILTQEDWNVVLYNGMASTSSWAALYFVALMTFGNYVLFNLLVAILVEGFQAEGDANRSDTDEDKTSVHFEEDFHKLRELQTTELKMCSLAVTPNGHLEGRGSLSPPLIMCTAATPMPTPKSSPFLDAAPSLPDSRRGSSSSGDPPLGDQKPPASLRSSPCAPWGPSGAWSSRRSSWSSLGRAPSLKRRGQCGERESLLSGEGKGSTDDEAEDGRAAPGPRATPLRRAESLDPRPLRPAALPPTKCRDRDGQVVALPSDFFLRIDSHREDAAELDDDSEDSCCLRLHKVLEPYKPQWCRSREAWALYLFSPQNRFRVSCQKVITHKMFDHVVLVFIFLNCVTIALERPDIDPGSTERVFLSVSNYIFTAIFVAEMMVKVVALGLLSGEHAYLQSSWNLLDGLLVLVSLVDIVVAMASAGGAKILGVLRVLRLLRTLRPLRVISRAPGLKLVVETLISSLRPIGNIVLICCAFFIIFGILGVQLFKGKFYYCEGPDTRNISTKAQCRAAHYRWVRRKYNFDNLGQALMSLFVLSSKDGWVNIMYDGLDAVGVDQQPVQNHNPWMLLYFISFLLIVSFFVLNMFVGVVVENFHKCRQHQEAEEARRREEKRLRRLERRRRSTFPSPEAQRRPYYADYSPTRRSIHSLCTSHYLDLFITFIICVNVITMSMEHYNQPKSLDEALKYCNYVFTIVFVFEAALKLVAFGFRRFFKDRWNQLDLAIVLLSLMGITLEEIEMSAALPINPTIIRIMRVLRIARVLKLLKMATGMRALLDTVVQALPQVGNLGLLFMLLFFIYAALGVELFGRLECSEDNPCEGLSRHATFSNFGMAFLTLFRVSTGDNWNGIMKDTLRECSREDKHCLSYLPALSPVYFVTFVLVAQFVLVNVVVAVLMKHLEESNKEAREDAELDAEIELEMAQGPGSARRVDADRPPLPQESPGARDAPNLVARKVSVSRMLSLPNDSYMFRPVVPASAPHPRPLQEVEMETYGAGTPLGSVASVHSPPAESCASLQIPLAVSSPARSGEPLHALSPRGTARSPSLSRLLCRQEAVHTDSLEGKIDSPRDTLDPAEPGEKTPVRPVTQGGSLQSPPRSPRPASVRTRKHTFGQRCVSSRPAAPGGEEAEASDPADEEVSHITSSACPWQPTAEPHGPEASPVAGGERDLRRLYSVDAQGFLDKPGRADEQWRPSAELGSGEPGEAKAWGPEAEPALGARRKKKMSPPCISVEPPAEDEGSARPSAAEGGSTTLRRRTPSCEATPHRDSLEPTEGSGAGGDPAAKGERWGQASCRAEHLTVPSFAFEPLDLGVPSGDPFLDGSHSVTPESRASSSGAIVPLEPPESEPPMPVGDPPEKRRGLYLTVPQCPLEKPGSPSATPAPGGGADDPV

B-score, inactive:
Cn1c(SCC(=O)N2CCCc3ccccc32)nc2ccccc2c1=O -2.58
CCOC(=O)c1sc(NC(=O)CSc2nc3c(c(=O)n2-c2ccccc2)SCC3)c(C(=O)OCC)c1C -0.157
NCCCC[C@@H]1NC(=O)[C@H](CCC(=O)O)NC(=O)c2cc([N+](=O)[O-])cc(I)c2NCC[C@@H](C(N)=O)NC1=O 0.612
NC(=O)C1=C[C@H](c2csc3ccccc23)C[C@H](OCc2ccc(CO)cc2)O1 0.00737
O=C(NCCCCCCCCCNC(=O)C(F)(F)F)C(F)(F)F -0.288
NC(=O)C1=C[C@@H](c2csc3ccccc23)C[C@@H](OCc2ccc(CO)cc2)O1 -0.0524
CCCC(=O)NC(Nc1ccccc1OC)C(Cl)(Cl)Cl (configuration not stated) 0.143
Cc1ccccc1NC(=O)C(C)c1ccc(-c2ccccc2)c(F)c1 (configuration not stated) -0.689
Cc1ccc(C)c(NC(=O)C2CC(=O)N(C(C)C)C2)c1 (configuration not stated) -0.00724
COc1ccc(CCNC(=O)C2CC3Cn4c(nc5cc(C)c(C)cc54)C3N2C)cc1 (configuration not stated) 0.841
CCO[C@@H]1OC(C(=O)NC2CC2)=C[C@H](C)[C@H]1CCCO 0.361
CC1(C)S[C@@H]2[C@H](NC(=O)COc3ccccc3)C(=O)N2C1C(=O)OCc1ccccc1 (some centres not stated) -1.43
O=C(CN1CCOCC1)Nc1ccccc1 -0.393
O=C(NC1CC1)c1ccc2c(c1)NC(=O)c1ccccc1S2 -0.133
O=C(C1=C[C@H](c2ccc(C(F)(F)F)cc2)C[C@H](OCc2ccc(CO)cc2)O1)N1CCN(Cc2ccccc2)CC1 -0.906
CC(=O)c1ccc2c(ccc3ccccc32)c1 -0.705
CCC(C)NC(=O)c1c(N)n(/N=C/c2cccs2)c2nc3ccccc3nc12 (configuration not stated) -0.663
COC(=O)[C@H](Cc1ccccc1)NC(=O)[C@@H]1C[C@H]1[C@@H](NC(=O)OCc1ccccc1)c1ccccc1 0.0644
CC(C)(C)NCC(O)COc1cccc2[nH]c(=O)[nH]c12 (configuration not stated) 2.63
CC1CCN(C(NC(=O)c2ccco2)C(=O)c2ccccc2)CC1 (configuration not stated) -1.33
C=CCn1c(SCn2nnc3ccccc3c2=O)nnc1-c1ccc(Cl)cc1 -1.02
O=C(Nc1ccccc1)c1cccnc1Nc1ccccc1 0.697
FC(F)(F)c1nc2ccccc2nc1N/N=C/c1ccc(Cl)cc1 -0.00807
COc1cccc(/C=N/NC(=O)C(=O)N2CCCC2)c1 1.2
Cc1ccc(C(=O)N/N=C/c2sc(=O)n(Cc3cccc(C(=O)O)c3)c2Cl)cc1 2.4
O=c1cc(CO)oc(C(Nc2cccc(C(F)(F)F)c2)c2ccccn2)c1O (configuration not stated) -0.112
CNC(=O)CSc1nnc(CCc2ccccc2)n1-c1ccccc1 -0.00574
CCOc1cc(C)c(Cl)cc1S(=O)(=O)n1nnc2ccccc21 -2.51
COc1ccc(CNC(=O)C2(CC3CC(c4ccccc4)=NO3)CCN(C(=O)c3cccc(O)c3)CC2)cc1 (configuration not stated) -0.683
CC(C)(C)OC(=O)NCCCC1=CC2=CC(=O)C(C)(OC(=O)c3ccco3)C(=O)C2=CO1 (configuration not stated) 0.291
CCNC(=S)N1CCN(C(=O)c2ccco2)CC1 -0.0983
Nn1c(SCC(=O)NC(=O)NC2CCCC2)nnc1-c1ccccc1F 0.0138
O=C(CCCn1c(=O)[nH]c2cc(Cl)ccc2c1=O)NCCN1CCN(c2ccccc2)CC1 0.27
Cc1cccc(C(=O)Nc2ccccc2-c2nnn(CC(=O)Nc3ccc4c(c3)OCCO4)n2)c1 0.0432
COc1ccc(C(F)(F)F)cc1N/C=C\c1nnnn1-c1ccc(C)cc1 -3.02
C/C(=N\NC(=O)c1ccccc1C)c1ccc(N2CCOCC2)cc1 -0.0283
CC(C)C(NS(=O)(=O)c1cccs1)C(=O)Nc1nc(C(C)(C)C)cs1 (configuration not stated) -3.54
CCO[C@H]1OC(C(=O)N2CCOCC2)=C[C@@H](c2ccc3c(c2)OCO3)[C@@H]1CCCO -0.694
Cc1cc(NC(=O)CCC(=O)N(CC(=O)NCC2CCCO2)c2ccccc2C)no1 (configuration not stated) 0.22
CN1CC(c2ccccc2)C2(COc3ccccc3C2=O)C12C(=O)Nc1ccccc12 (configuration not stated) -2.68
NC(=O)[C@H]1CC2(CC(c3cccc(NC(=O)[C@H]4CCC(=O)N4)c3)=NO2)CN1C(=O)c1ccccc1C(=O)c1ccccc1 (some centres not stated) -0.157
Cc1ccccc1OC/C(O)=C(\C#N)c1nc2ccccc2[nH]1 -0.71
CCOC(=O)C1C(=O)NCC1c1ccccc1 (configuration not stated) 0.378
O=C(O)C1=C[C@H](c2cccs2)C[C@H](OCCCCO)O1 0.408
COc1ccccc1N1CCN(Cc2ccc(OC)c3ccccc23)CC1 -1.06
CCOc1ccc(Nc2nc(Cc3nnc(SCC(=O)NC4CCCC4)n3C)cs2)cc1 -0.148
O=C(COc1ccc(Cl)cc1)NCCC1=CCCCC1 -2.12
ONC(=Nc1ccc(Cl)cc1)c1ccccc1Cl -1.41

B-score, active:
CCN(CC)S(=O)(=O)c1ccc(NC(=O)CN(c2cccc(F)c2)S(C)(=O)=O)cc1 -6.56
COc1ccc(NC(=O)Cn2c(-c3ccc(OC)cc3)cn(-c3ccc(C)cc3)c2=O)cc1 -4.33
O=C(NCC(=O)N(Cc1cccs1)C(C(=O)NC1CCCCC1)c1ccco1)c1cccs1 (configuration not stated) -6.73
Fc1ccc(CSc2nnc(-c3cc4c(s3)-c3ccccc3CC4)o2)cc1 -3.39
COC(=O)c1ccc(NC(=O)CSc2nnc(Cc3cccn3C)n2-c2ccc(F)cc2)cc1 -9.38
Cc1ccccc1CSCCNC(=O)c1ccc(N(C)S(=O)(=O)c2ccccc2)cc1 -5.82
CCOC(=O)C1Cn2c(nc3c(c2=O)C(C)(CC)Cc2ccccc2-3)S1 (configuration not stated) -9.41
Cc1nn(-c2ccccc2)c(C)c1C(=O)OCC(=O)NC(=O)NC1CCCCC1 -5.85
Oc1ccc2ccc3cccc[n+]3c2c1 -10
